Assay results published in the supplement of paper PMC12669032.
Where “and” joins values, the source holds several entries; their conditions need not be identical. Equal entries are not always repeated. Unmarked numbers belong to inactive results.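 How the source made its calls: active = AUC reduced over 20% with Padj below 0.05 in at least 2 of 3 replicates; inactive = otherwise.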

Key:
Assay in all cases: growth AUC relative to DMSO control (median of replicates) (fraction); higher = more growth (less inhibition), active = hit call of the paper
Conditions in all cases: 20 µM; 24 h
Akkermansia muciniphila = tested on: Akkermansia muciniphila
Method in brief: (§1)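 In round-bottom 96-well plates sealed with pierced gas-permeable seals, gut bacterial monocultures in mGAM were grown anaerobically at 37 °C from OD600 0.05 with 20 µM compound (1% DMSO). OD600 readings were taken hourly for 24 h, and the minimum OD was set to 0. Area under the growth curve was then normalised to the plate median of solvent-only wells, or to row and column medians on the industrial chemical plate. The value given is the median of three biological replicates grown on separate days.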

Bacteroides caccae = tested on: Bacteroides caccae
Method in brief: as §1

Bacteroides clarus = tested on: Bacteroides clarus
Method in brief: as §1

Bacteroides dorei = tested on: Bacteroides dorei
Method in brief: as §1

Bacteroides stercoris = tested on: Bacteroides stercoris
Method in brief: as §1

[1] = tested on: Bacteroides thetaiotaomicron
Method in brief: as §1

Bacteroides uniformis = tested on: Bacteroides uniformis
Method in brief: as §1

[2] = tested on: Bifidobacterium longum subsp. longum
Method in brief: as §1

Clostridium difficile = tested on: Clostridium difficile
Method in brief: as §1

Collinsella aerofaciens = tested on: Collinsella aerofaciens
Method in brief: as §1

Coprococcus comes = tested on: Coprococcus comes
Method in brief: as §1

Escherichia coli ED1a = tested on: Escherichia coli ED1a
Method in brief: as §1

Escherichia coli IAI1 = tested on: Escherichia coli IAI1
Method in brief: as §1

Eubacterium rectale = tested on: Eubacterium rectale
Method in brief: as §1

[3] = tested on: Fusobacterium nucleatum subsp. animalis
Method in brief: as §1

Lactobacillus gasseri = tested on: Lactobacillus gasseri
Method in brief: as §1

Lactobacillus paracasei = tested on: Lactobacillus paracasei
Method in brief: as §1

Odoribacter splanchnicus = tested on: Odoribacter splanchnicus
Method in brief: as §1

[4] = tested on: Parabacteroides distasonis
Method in brief: as §1

Parabacteroides merdae = tested on: Parabacteroides merdae
Method in brief: as §1

Row | SMILES | growth AUC (Akkermansia muciniphila) | growth AUC (Bacteroides caccae) | growth AUC (Bacteroides clarus) | growth AUC (Bacteroides dorei) | growth AUC (Bacteroides stercoris) | growth AUC [1] | growth AUC (Bacteroides uniformis) | growth AUC [2] | growth AUC (Clostridium difficile) | growth AUC (Collinsella aerofaciens) | growth AUC (Coprococcus comes) | growth AUC (Escherichia coli ED1a) | growth AUC (Escherichia coli IAI1) | growth AUC (Eubacterium rectale) | growth AUC [3] | growth AUC (Lactobacillus gasseri) | growth AUC (Lactobacillus paracasei) | growth AUC (Odoribacter splanchnicus) | growth AUC [4] | growth AUC (Parabacteroides merdae)
1 | O=C1C=CC(=O)C=C1 | 0.97 | 0.991 | 0.992 | 1.01 | 1.02 | 1.01 | 1 | 1.01 | 0.997 | 0.992 | 1.02 | 1.01 | 1.01 | 0.986 | 0.983 | 1.04 | 1 | 0.975 | 1.03 | 1.01
2 | CCc1nn(C)c(C(=O)NCc2ccc(C(C)(C)C)cc2)c1Cl | 1.02 | 0.94 | 0.929 | 0.921 | 0.725 (active) | 0.694 (active) | 0.982 | 0.95 | 0.972 | 0.887 | 0.954 | 0.974 | 0.967 | 1.01 | 0.984 | 0.913 | 1.06 | 0.956 | 0.991 | 0.918
3 | COP(=S)(OC)Oc1cc(Cl)c(I)cc1Cl | 1.09 | 0.999 | 0.959 | 0.985 | 1.04 | 0.964 | 0.954 | 0.918 | 0.937 | 0.941 | 1.01 | 1.02 | 0.985 | 1.01 | 1.08 | 0.872 | 1 | 0.962 | 0.707 (active) | 0.964
4 | COP(=S)(OC)SCC(=O)N(c1ccc(Cl)cc1)C(C)C | 0.942 | 0.983 | 0.965 | 0.965 | 1.03 | 0.929 | 0.912 | 1.02 | 1.01 | 0.993 | 1.04 | 0.988 | 0.976 | 0.964 | 0.985 | 1.03 | 1.04 | 1 | 0.861 | 0.924
5 | CC(Oc1ccc(Cl)cc1Cl)C(=O)O (stereo not given) | 1.09 | 1.02 | 0.987 | 0.942 | 0.981 | 1 | 0.979 | 1.04 | 1.01 | 0.976 | 1.02 | 0.978 | 0.966 | 1.04 | 0.97 | 0.927 | 0.989 | 0.965 | 0.857 | 0.973
6 | CN(C(=O)COc1nc2ccccc2s1)c1ccccc1 | 1.06 | 0.925 | 1.03 | 0.956 | 1.26 | 0.96 | 0.934 | 1.12 | 0.982 | 1.01 | 1.01 | 1.02 | 0.952 | 1 | 1.1 | 1.13 | 1.02 | 0.934 | 0.948 | 0.998
7 | CC(=NC#N)N(C)Cc1ccc(Cl)nc1 | 0.993 and 0.945 | 0.979 and 0.959 | 1.02 and 0.96 | 0.993 and 1.01 | 1.08 and 0.985 | 0.987 and 0.95 | 1 and 0.993 | 1.03 and 0.979 | 0.986 and 1 | 1.02 | 1.06 and 0.993 | 0.994 and 1 | 0.982 and 1.08 | 0.908 and 0.994 | 0.987 and 0.952 | 0.985 and 1.03 | 1.03 and 0.987 | 1.04 and 1.02 | 1.02 and 1 | 1.04 and 0.98
8 | CC(C)N(C(=O)SCC(Cl)=C(Cl)Cl)C(C)C | 1.26 | 1 | 1.02 | 0.955 | 0.955 | 0.999 | 0.989 | 1.01 | 0.994 | 0.953 | 0.981 | 0.977 | 0.977 | 1.08 | 1.01 | 0.948 | 1 | 0.944 | 0.872 | 0.947
9 | CCSCCSP(=S)(OC)OC | 1.09 | 1.02 | 0.996 | 0.996 | 1.07 | 0.992 | 1.01 | 1.03 | 1.03 | 1.09 | 1.1 | 1.01 | 1 | 0.899 | 1.05 | 1.06 | 1.01 | 1.07 | 1.05 | 0.988
10 | CC(=O)CC(c1ccc(Cl)cc1)c1c(O)c2ccccc2oc1=O (stereo not given) | 0.928 | 0.939 | 0.873 | 0.958 | 0.91 | 0.938 | 0.777 (active) | 0.939 | 1.04 | 1.01 | 0.987 | 0.952 | 1.02 | 0.881 | 0.929 | 1.3 | 0.982 | 0.971 | 0.787 (active) | 0.954
11 | NCP(=O)(O)O | 1.04 | 1.02 | 1.03 | 1.03 | 1.17 | 0.982 | 1.02 | 1.04 | 1.06 | 1.05 | 1.02 | 1.02 | 1.04 | 1.01 | 0.965 | 1.09 | 1.02 | 1.02 | 1.04 | 1.02
12 | ClC1=C(Cl)[C@]2(Cl)[C@@H]3[C@@H]4C[C@@H]([C@H]5O[C@@H]45)[C@@H]3[C@@]1(Cl)C2(Cl)Cl | 0.945 | 0.98 | 1.01 | 1 | 0.947 | 0.967 | 0.979 | 1.02 | 0.973 | 0.989 | 0.95 | 0.977 | 0.996 | 0.999 | 0.881 | 0.999 | 0.959 | 0.899 | 1.05 | 0.932
13 | CON(C)C(=O)Nc1ccc(Br)c(Cl)c1 | 0.863 | 1.04 | 0.978 | 1.08 | 0.958 | 0.998 | 0.944 | 0.946 | 0.996 | 1 | 1.03 | 0.958 | 1.04 | 0.867 | 0.886 | 1.13 | 0.989 | 0.998 | 1.01 | 0.967
14 | O=C(NCCc1ncc(C(F)(F)F)cc1Cl)c1ccccc1C(F)(F)F | 0.849 | 0.978 | 1.01 | 1 | 0.951 | 0.973 | 0.987 | 0.974 | 0.996 | 1 | 1 | 1.01 | 0.988 | 0.964 | 0.875 | 0.999 | 1.01 | 0.985 | 0.96 | 0.996
15 | CCOP(=S)(OCC)SCS(=O)CC (stereo not given) | 1.03 | 0.99 | 0.994 | 1.01 | 1.05 | 1.02 | 0.994 | 1.03 | 0.972 | 1.01 | 1.03 | 0.996 | 1.01 | 0.995 | 1.04 | 0.95 | 0.95 | 1.06 | 1.09 | 0.998
16 | CCOP(=S)(OCC)Oc1cnc2ccccc2n1 | 0.881 | 0.925 | 0.94 | 0.993 | 0.934 | 0.895 | 0.867 | 0.987 | 0.988 | 0.992 | 0.989 | 0.977 | 0.977 | 0.91 | 0.995 | 0.966 | 1.01 | 1.01 | 0.589 (active) | 0.947
